Screening data (PubChem)
Hits are enriched below; roughly 19% of the tested compounds scored in any of these assays.
HepG2 viability: kills HepG2 cells in TGF-b inhibitor counter-screen | Potency, µM (titrated, usually from 46.1 µM), most hits filed as cytotoxic | HepG2 CAGA-GFP viability, ATP luminescence, 18 h | AID 588856 | 0.76% of 410,000 active
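CellTiter-Glo luminescence gave cytotoxicity after 18 hours at 37 degrees C. The cells were HepG2 CAGA-GFP in 1% FBS DMEM, stimulated with 500 pg/mL TGF-beta after compound addition. %Activity was normalised to no-cell wells (complete cell-killing) and DMSO (no toxicity), and curves were fitted and classified.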
TGFb inhibitor: TGF-b pathway inhibition. HepG2 CAGA-GFP TGF-b/SMAD3 reporter, GFP fluorescence, 18 h; TGF-beta stimulated, 500 pg/mL final. 1.2% of 410,000 active. Potency, µM (top dose mostly 46.1 µM), usual class: inhibitors. AID 588855; note: nearly all actives have a fitted effect of over 65% in size
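HEPG2 CAGA-GFP cells (1000/well, DMEM with 1% FBS) were pre-incubated 2 h at 37 degrees C, given compound by pin tool, then stimulated with TGF-beta at 500 pg/mL final for 18 h before per-cell GFP fluorescence imaging.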
DT40 TDP1 no CPT: qHTS for Inhibitors of human tyrosyl-DNA phosphodiesterase 1 (TDP1): qHTS in cells in absence of CPT. DT40 Tdp1-/- hTDP1 cells, no CPT, ATP luminescence, 48 h. Potency, µM (series often up to 46.2 µM), actives largely listed as inhibitors. 15% of 420,000 active. AID 686978, 2013; note: nearly all actives have a fitted effect of over 55% in size
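Luminescent ATP content (CellTiter-Glo) served as the growth readout. Knockout chicken DT40 cells expressing human TDP1 were exposed to compounds without camptothecin for a minimum 48 hr at 37 °C.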
IL-1B inflam inh: inflammasome signaling inhibition, IL-1 beta readout; AID 743279; activity change, % at 57.5 µM; THP-1 LPS/ATP IL-1B secretion, AlphaLISA, 16 h; active compounds read low; 4.7% of 360,000 active; in the data active = activity change below about -50%; inconclusive = mostly about -30% to -49%
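THP-1 cells pretreated 1 hr with compounds (up to 57.5 uM final), then stimulated with LPS (250 ng/mL final) plus ATP (1.25 mM final); secreted IL-1B measured by AlphaLISA after 16 hr, decreased signal indicating inhibition.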
S-ASM inh: inhibitors of human secretory acid sphingomyelinase. AID 504937. P17405. placental ASM, HMU-PC fluorogenic substrate, 60 min. 0.006% of 340,000 active. Potency, µM (highest dose often 57.5 µM), actives largely listed as inhibitors
Target sequence (P17405 47-631 limits assumed): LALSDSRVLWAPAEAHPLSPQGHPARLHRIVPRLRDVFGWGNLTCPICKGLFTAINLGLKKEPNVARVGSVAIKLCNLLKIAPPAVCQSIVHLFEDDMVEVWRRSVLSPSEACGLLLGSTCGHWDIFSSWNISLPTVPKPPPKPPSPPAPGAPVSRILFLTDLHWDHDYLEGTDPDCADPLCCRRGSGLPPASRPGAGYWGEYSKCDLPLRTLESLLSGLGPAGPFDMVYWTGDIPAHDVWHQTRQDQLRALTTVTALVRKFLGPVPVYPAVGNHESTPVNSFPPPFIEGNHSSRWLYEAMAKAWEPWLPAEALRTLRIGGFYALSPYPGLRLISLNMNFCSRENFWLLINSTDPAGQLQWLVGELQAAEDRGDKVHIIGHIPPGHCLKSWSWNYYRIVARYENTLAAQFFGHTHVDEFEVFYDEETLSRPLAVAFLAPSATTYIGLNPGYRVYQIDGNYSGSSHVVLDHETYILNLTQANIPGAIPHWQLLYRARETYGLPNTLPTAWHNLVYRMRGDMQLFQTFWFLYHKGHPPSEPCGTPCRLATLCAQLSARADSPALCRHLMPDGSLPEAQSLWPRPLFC
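qHTS format. ASM enzyme prepared from human placenta hydrolyses the fluorogenic substrate HMU-PC0 (9 uM final) over 60 min at 37 °C after a 10 min compound preincubation.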
DT40 TDP1 CPT: growth inhibition of DT40 Tdp1-/-;hTDP1 cells with camptothecin (screen for TDP1 inhibitors) | chicken DT40 Tdp1-/-;hTDP1 cells + 20 nM CPT, ATP luminescence, 48 h | Potency, µM (highest dose often 46.2 µM), actives largely listed as inhibitors | 12% of 420,000 active; note: nearly all actives have a fitted effect of over 55% in size
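Cell growth measured by CellTiter-Glo luminescence after a minimum 48 h, 37 C compound exposure with 20 nM CPT in Tdp1-knockout DT40 cells stably expressing hTDP1, seeded 400/well; qHTS titration format.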
Hits are given with their value; i = inactive; ? = inconclusive; nt = no result given; [ ] = dose if it differs, or a comment. Unless noted, calls come from the whole dose curve; as a rule, active = well fitted curve in the direction sought with a large enough effect; inconclusive = small, poorly fitted or top-dose-only effect, or another doubt; inactive = no such curve, though single readings can be large; an effect the other way counts as inactive or inconclusive.

SMILES	HepG2 viability	TGFb inhibitor	DT40 TDP1 no CPT	IL-1B inflam inh	S-ASM inh	DT40 TDP1 CPT
COc1cc(/C=C/CNC[C@H]2O[C@@H](n3cnc4c(=O)[nH]c(N)nc43)[C@H](O)[C@@H]2O)ccc1O	i	i	?	i	nt	i
Cc1ccc(/C=c2\sc3nc(-c4cccnc4)nn3c2=O)cc1	i	i	29µM	i	i	?
Cc1cccc(C(=O)NNC(=O)c2ccco2)c1O	i	i	i	i	i	i
CN1C[C@@H]2C(c3ccccc3)C3(c4ccc(C#N)cc4)CC2(C3)[C@H]1c1ccccc1 (stereo partly specified)	i	i	?	i	i	?
CN(C(=O)COC(=O)COc1ccc(Cl)cc1Cl)c1c(N)n(Cc2ccccc2)c(=O)[nH]c1=O	i	i	i	i	i	i
O=C(CCc1nc2cccnc2n1-c1ccccc1)Nc1ccc(Cl)c(Cl)c1	i	i	18µM	nt	nt	?
CCOc1ccc(CC(=O)NCc2ccc3c(c2)CCN3C(=O)c2ccc(F)cc2)cc1OCC	i	i	?	nt	nt	?
Cc1cccc(N2CCN(C(=O)c3cc4c(=O)n(C)c5ccccc5c4s3)CC2C)c1 (stereo unspecified)	i	i	2.31µM	nt	nt	?
O=C(NC(C(=O)O)c1ccccc1)c1ccccc1 (stereo unspecified)	i	i	i	i	i	i
CCC1C(=NO)C(CC)C(c2ccccc2)NC1c1ccccc1 (stereo unspecified)	i	?	?	-51.2	i	?
CCCn1c(SCC(=O)NC2CC2)nnc1-c1ccccn1	i	i	i	i	i	i
COc1ccc(CNC(=O)C2(CC3CC(c4ccccc4)=NO3)CCN(C(=O)OC(C)(C)C)CC2)cc1 (stereo unspecified)	i	i	?	i	i	?
CCN(CC)C(=O)[C@H]1C[C@H](CC(=O)NCc2ccco2)C(=O)N2CCc3c([nH]c4ccc(Cl)cc34)[C@]12C	i	?	16µM	i	i	16µM
Cc1ccc(CNC(=S)NC2CCCCC2)cc1	i	i	?	i	i	?
Cc1cc(OCC(=O)Nc2c(C(C)C)cccc2C(C)C)no1	i	i	8.2µM	i	nt	13µM
O=C(NC(n1ccc(=O)[nH]c1=O)C(Cl)(Cl)Cl)C12CC3CC(CC(C3)C1)C2 (stereo unspecified)	i	i	i	i	i	i
O=C(c1ccc2c(c1)N(Cc1ccc(F)cc1)C(=O)c1ccccc1S2(=O)=O)N1CCN(Cc2ccccc2)CC1	i	3.55µM	8.2µM	nt	nt	11.6µM
O=C(NC1CCCCC1)C(c1ccnc2ccccc12)n1c(=O)c(-c2ccco2)nc2ccccc21 (stereo unspecified)	nt	nt	13µM	i	nt	13µM
O=S1(=O)CCN(C2CCCCCC2)CC1	i	i	i	i	nt	i
O=C(NCc1ccccc1Cl)c1ccc2sc([C@@H]3O[C@H](CO)[C@H](O)[C@H](O)[C@H]3O)nc2c1	i	i	i	i	nt	i
O=C1CC2(CCN(C(=O)c3ccccc3[N+](=O)[O-])CC2)Oc2ccccc21	i	i	?	i	i	?
CCN(C(=O)Cn1nc(Cc2cccnc2)c2ccccc2c1=O)c1cc(C)ccc1C	i	?	23µM	nt	nt	23µM
COc1cccc(/C=C/c2nc(C#N)c(N(C)Cc3ccccc3)o2)c1	i	i	23µM	nt	nt	?
Cc1ccc(S(=O)(=O)N2CCOCC2)cc1C(=O)N1CCc2ccccc21	i	i	?	i	i	i
COC(=O)COc1ccc(/C=N/NC(=O)c2ccc(N(Cc3ccccc3)S(C)(=O)=O)cc2)cc1	i	?	i	-95	i	i
SMILES	HepG2 viability	TGFb inhibitor	DT40 TDP1 no CPT	IL-1B inflam inh	S-ASM inh	DT40 TDP1 CPT
CC1=C(C(=O)OCC2CCCO2)C(c2cccc(C(F)(F)F)c2)C2=C(CC(c3ccco3)CC2=O)N1 (stereo unspecified)	i	?	?	-53	i	?
Cc1cc(C=Nc2ccc(/C=C/c3ccnc4ccccc34)cc2)ccc1N(C)C	i	i	18µM	nt	nt	16µM
CC1CCCN(c2ccc([N+](=O)[O-])s2)C1 (stereo unspecified)	i	i	i	i	i	i
O=C(C1CCC(Cn2c(=O)c3sccc3n(Cc3ccc(F)cc3)c2=O)CC1)N1CCOCC1 (stereo unspecified)	i	?	18.4µM	nt	nt	23.1µM
O=C1NC(Cc2ccccc2)c2nc3ccccc3c(=O)n2-c2cc3ccccc3cc21 (stereo unspecified)	i	i	13µM	i	nt	13µM
COc1ccc(S(=O)(=O)Cc2ccc(C(=O)NCc3ccccc3OC)o2)cc1	i	i	i	i	i	21µM
COc1ccc(NC(=O)CCc2c(C)nn(-c3ccc(N4CCCCC4)nn3)c2C)cc1Cl	i	?	?	nt	nt	?
C=CCSc1nnc(CNC(=O)c2ccccc2C)n1C(C)C	i	i	i	i	i	?
CCc1nc2ccc(C(=O)NCc3ccccc3OC)cn2c1N(CC)Cc1cccc(Br)c1	i	?	?	i	nt	26µM
CCc1nnc(NC(=O)C2CCCN2C(=O)Nc2ccccc2)s1 (stereo unspecified)	i	i	i	i	i	i
Cc1ccccc1S(=O)(=O)Cc1ccc(C(=O)NC2CCCCC2C)o1 (stereo unspecified)	i	i	?	i	i	?
CCOc1ccccc1/C=C(/NC(=O)c1ccccc1)C(=O)NC(C)c1ccccc1 (stereo unspecified)	i	i	?	i	i	23µM
COc1ccc(OC)c(CNC(=O)CSc2c3c(nc4cc(Cl)ccc24)CCCC3)c1	i	?	23.1µM	nt	nt	16.4µM
CC(CCc1ccccc1)NC(=O)COC(=O)c1cc(NS(=O)(=O)c2ccc(Cl)c([N+](=O)[O-])c2)ccc1O (stereo unspecified)	i	?	?	-98	i	?
O=C(CCN1CCN(C(=O)c2ccccc2)CC1)c1ccc(Br)cc1	i	i	8.2µM	i	i	7.3µM
CCCn1c(=O)c2c(ncn2C)n(CCC)c1=O	i	?	3.7µM	i	i	?
COCCNc1nc(NCCCN2CCCC2=O)c2sc(-c3ccccc3)cc2n1	i	i	?	i	nt	?
CCN1CCN(c2cc3c(cc2F)c(=O)c(S(=O)(=O)c2cc(C)cc(C)c2)cn3CC)CC1	i	i	?	nt	nt	?
Cc1ccc(-n2nc(CO)c(C(=O)NCCCCc3ccccc3)n2)cc1C	i	i	i	nt	nt	i
Cc1nn2c(NCCCN(C)C)c3c(nc2c1-c1ccccc1)CCC3	i	i	29µM	i	i	?
Oc1ccc(/C=N/N=C/c2ccc(O)c(O)c2)cc1O	i	i	18µM	i	i	?
